The campaign covered roughly 39,000 compounds. About 3,300 (8.5%) were called active. The entries come from a sample that favours actives as a whole.

Among the data in the antibiotic and cytotoxicity screens of Wong et al. (2023) are cytotoxicity call values, retold here.

In this experiment the test system is HepG2. Nature of the experiment: cytotoxicity call (relative viability < 0.9). Conditions: 10 µM.
On to `CCOc1ccc(-n2c([C@@H](C)N(Cc3cccnc3)C(=O)Cc3ccc(OC(F)(F)F)cc3)nc3ncccc3c2=O)cc1`, for which the cytotoxicity call was “inactive”. In the case of `Cc1oc(C(C)(C)C)cc1C(=O)Nc1ccc(C(C)C)cc1` it was “inactive”; in that of `C[C@@H]1CN([C@@H](C)CO)C(=O)Cc2cc(NC(=O)CCCCCC(=O)Nc3ccccc3N)ccc2O[C@@H]1CN(C)Cc1ccc(-c2ccccc2)cc1`, “active”.

In the case of `CC(C)(C)[S@@](=O)N1Cc2cc(C(=O)NCc3ccc4c(c3)OCO4)nc(-c3cccc(-c4ccccc4)c3)c2[C@H]1CCO`, the cytotoxicity call is “inactive”. With `COc1cccc(NC(=O)N(C)C[C@@H]2Oc3cc(C#CC4(O)CCCC4)ccc3S(=O)(=O)N([C@H](C)CO)C[C@H]2C)c1`, the cytotoxicity call was “inactive”. With `C[C@H]1CN([C@@H](C)CO)C(=O)Cc2cc(NC(=O)Nc3cccc4ccccc34)ccc2O[C@@H]1CN(C)Cc1ccncc1` the entry was “inactive”; with `NC(=O)NN=Cc1ccc([N+](=O)[O-])o1`, “active”.

`CNC(=O)c1ccc2c(c1)OCO2`: the cytotoxicity call is “inactive”. In the case of `C[C@H]1CN([C@@H](C)CO)C(=O)c2cc(NC(=O)Nc3ccc(C(F)(F)F)cc3)ccc2O[C@H]1CN(C)Cc1ccc2c(c1)OCO2` it was “active”; in that of `COc1ccc(CNC(=O)c2cc3c(c(-c4cccc(-c5ccc(C#N)cc5)c4)n2)[C@H](CCO)N([S@@](=O)C(C)(C)C)C3)cc1`, “inactive”.

`C[C@H]1CCCCO[C@H](CN(C)Cc2ccc(C(F)(F)F)cc2)[C@@H](C)CN([C@@H](C)CO)C(=O)c2cc(NC(=O)Cc3ccccc3)ccc2O1`: the cytotoxicity call is “active”. For `Cc1noc(C)c1S(=O)(=O)Nc1ccc2c(c1)CC(=O)N([C@H](C)CO)C[C@H](C)[C@H](CN(C)CC1CC1)O2`, the cytotoxicity call is “inactive”. With `C[C@@H]1CCCCO[C@@H](CN(C)C(=O)c2ccncc2)[C@H](C)CN([C@@H](C)CO)C(=O)c2cc(NC(=O)C3CCCCC3)ccc2O1` the entry was “inactive”; with `C[C@@H]1CN([C@H](C)CO)C(=O)c2cc(NS(C)(=O)=O)ccc2O[C@@H]1CN(C)C(=O)Nc1ccc(F)cc1`, “inactive”; with `COc1cccc(NC(=O)N[C@H]2CC[C@@H](CC(=O)N3CCOCC3)O[C@@H]2CO)c1`, “inactive”. With `Cc1ccc(S(=O)(=O)N2C[C@@H](O)COC[C@H]3O[C@H](CC(=O)NCc4ccc(Cl)c(Cl)c4)CC[C@@H]32)cc1`, the cytotoxicity call was “inactive”. With `C[C@H](CO)N1C[C@H](C)[C@@H](CN(C)C(=O)Nc2ccc3c(c2)OCO3)Oc2ccc(NC(=O)Nc3cccc4ccccc34)cc2CC1=O`, the cytotoxicity call is “inactive”.

For the compound `CN(C)CC(=O)N[C@@H]1CC[C@H](CCNC(=O)C2CCC2)O[C@H]1CO`, the cytotoxicity call is “inactive”. With `C[C@@H]1CN([C@H](C)CO)C(=O)c2cccc(NC(=O)C3CCOCC3)c2O[C@@H]1CN(C)S(=O)(=O)c1ccccc1` the entry was “inactive”; with `C[C@@H]1CCCCO[C@@H](CN(C)S(C)(=O)=O)[C@H](C)CN([C@@H](C)CO)C(=O)c2cc(NS(=O)(=O)c3ccccc3)ccc2O1`, “inactive”. With `C[C@H](CO)N1C[C@H](C)[C@H](CN(C)Cc2ccc(-c3ccccc3)cc2)Oc2ccc(NC(=O)C3CCCCC3)cc2C1=O` the entry was “active”; with `C[C@@H]1CN([C@@H](C)CO)S(=O)(=O)c2ccc(C#CC3(O)CCCC3)cc2O[C@H]1CN(C)C(=O)c1ccccc1`, “inactive”.

As to `COc1ccc(NC(=O)Nc2cccc3c2O[C@H](CN(C)Cc2ccc(Cl)c(Cl)c2)[C@@H](C)CN([C@@H](C)CO)C3=O)cc1`, the cytotoxicity call is “inactive”. In the case of `CC(C)NC(=O)Nc1ccc2c(c1)CC(=O)N([C@@H](C)CO)C[C@H](C)[C@@H](CN(C)S(=O)(=O)c1ccc(Cl)cc1)O2`, the cytotoxicity call is “inactive”. As for `C[C@@H]1CN([C@H](C)CO)C(=O)c2cc(NS(=O)(=O)c3ccccc3)ccc2O[C@@H]1CN(C)Cc1ccc(-c2ccccc2)cc1`, the cytotoxicity call was “inactive”. In the case of `COc1ccc(NC(=O)N(C)C[C@H]2Oc3cc(C#CCN(C)C)ccc3S(=O)(=O)N([C@@H](C)CO)C[C@@H]2C)cc1` it was “inactive”. Consider `C[C@@H]1CN([C@H](C)CO)C(=O)c2cc(NS(=O)(=O)c3ccc(Cl)cc3)ccc2O[C@@H](C)CCCCO[C@@H]1CN(C)Cc1ccncc1`, for which the cytotoxicity call was “inactive”. In the case of `O=C(NC1CC1)[C@@H]1c2ccccc2C(=O)N(Cc2cc(C(F)(F)F)cc(C(F)(F)F)c2)[C@H]1c1ccc(CO)cc1` it was “inactive”; in that of `CCc1nc2ccc(C(=O)NC3CCN(Cc4ccccc4)CC3)cn2c1N(C)Cc1cc2ccccc2s1`, “active”; in that of `C[C@@H]1CN([C@@H](C)CO)C(=O)Cc2cc(NC(=O)C3CCCCC3)ccc2O[C@@H]1CN(C)S(=O)(=O)c1cn(C)cn1`, “inactive”.

As for `C[C@@H]1CCCCO[C@@H](CN(C)Cc2ccc(Cl)c(Cl)c2)[C@H](C)CN([C@H](C)CO)C(=O)c2cc(NC(=O)Nc3ccccc3)ccc2O1`, the cytotoxicity call was “active”.

Take `C[C@H](C(=O)N(C)C[C@H]1OCc2ccccc2-c2c(n(C)c3ccccc23)C(=O)N([C@@H](C)CO)C[C@H]1C)c1ccccc1`: the cytotoxicity call is “inactive”. In the case of `CC(C)c1nc2cc3sc(C(C)C)nc3cc2s1` it was “inactive”; in that of `O=C1OCCN1N=Cc1ccc([N+](=O)[O-])o1`, “active”. Take `CCS(=O)(=O)N1C[C@]2(CN(Cc3cc(ccc3F)F)C2)c2c(n(c3cc(ccc23)OC)C)[C@H]1CO`: the cytotoxicity call was “inactive”. `CC(=O)N[C@@H](Cc1cccc(F)c1)C(=O)O`: the cytotoxicity call was “inactive”. For `C[C@@H]1CN([C@H](C)CO)S(=O)(=O)c2ccc(C#Cc3ccncc3)cc2O[C@@H]1CN(C)C(=O)c1ccncc1`, the cytotoxicity call is “active”. In the case of `Cc1ccc(S(=O)(=O)Nc2cccc3c2O[C@@H](CN(C)C(=O)Nc2cccc4ccccc24)[C@@H](C)CN([C@@H](C)CO)C3=O)cc1` it was “inactive”. With `COc1ccc(C#Cc2ccc([C@@H]3[C@@H](CO)N4CCCCN(S(=O)(=O)c5cn(C)cn5)C[C@H]34)cc2)cc1` the entry was “inactive”. With `O=C(C=Cc1ccc(O)c(O)c1)OC1CC(O)(C(=O)O)CC(O)C1O` (configuration not stated) the entry was “inactive”.

Take `O=C(Nc1cccc(C(F)(F)F)c1)c1ccc2ccccc2c1`: the cytotoxicity call is “active”. In the case of `COc1ccc(NC(=O)Nc2ccc3c(c2)C(=O)N([C@@H](C)CO)C[C@@H](C)[C@@H](CN(C)Cc2ccc(C(F)(F)F)cc2)OCCCC[C@H](C)O3)cc1` it was “active”; in that of `CCOC(=O)[C@H]1CSCCN1`, “inactive”; in that of `Cc1noc(C)c1NC(=O)N(C)C[C@H]1Oc2c(NC(=O)Nc3ccc(C(F)(F)F)cc3)cccc2C(=O)N([C@@H](C)CO)C[C@H]1C`, “active”.

Regarding `C[C@H](CO)N1C[C@H](C)[C@@H](CN(C)Cc2ccc(Oc3ccccc3)cc2)Oc2c(NC(=O)CCCCCC(=O)Nc3ccccc3N)cccc2C1=O`, the cytotoxicity call is “inactive”. In the case of `O=C(O)C=CC(=O)O.OCCOCCN1CCN(C2=Nc3ccccc3Sc3ccccc32)CC1` it was “inactive”. In the case of `NS(=O)(=O)c1ccc(C(=O)O)cc1` [listing 1 of 2 here] it was “inactive”; in that of `C[C@H]1CCCCO[C@H](CN(C)Cc2ccccc2)[C@@H](C)CN([C@@H](C)CO)C(=O)c2cc(NC(=O)Nc3cccc4ccccc34)ccc2O1`, “active”; in that of `NS(=O)(=O)c1ccc(C(=O)O)cc1` [listing 2 of 2 here], “inactive”. Take `C[C@@H]1CCCCO[C@H](CN(C)S(=O)(=O)c2ccc(F)cc2)[C@@H](C)CN([C@H](C)CO)C(=O)c2cc(NC(=O)Nc3ccc4c(c3)OCO4)ccc2O1`: the cytotoxicity call is “active”. With `C[C@H](CO)N1C[C@H](C)[C@H](CN(C)Cc2ccc(C(F)(F)F)cc2)OCc2ccccc2-c2ccccc2C1=O` the entry was “inactive”; with `C[C@@H]1CN([C@H](C)CO)C(=O)c2cc(NC(=O)Cc3cn(C)c4ccccc34)ccc2O[C@@H]1CN(C)Cc1ccc(-c2ccccc2)cc1`, “inactive”; with `CCC(=O)N(C)C[C@@H]1Oc2ncc(C#C[C@@H](C)O)cc2C(=O)N([C@H](C)CO)C[C@@H]1C`, “inactive”. Regarding `Cc1cccc2c1OCC[C@@H](N)C2=O`, the cytotoxicity call was “inactive”. For `C[C@H](CO)N1C[C@H](C)[C@@H](CN(C)C(=O)Nc2ccc3c(c2)OCO3)OCCCC[C@H](C)Oc2ccc(NC(=O)Nc3ccc(C(F)(F)F)cc3)cc2C1=O`, the cytotoxicity call is “inactive”.

Consider `C[C@H]1CN([C@@H](C)CO)C(=O)c2cc(NC(=O)CCC(F)(F)F)ccc2O[C@H]1CN(C)Cc1ccc(C(F)(F)F)cc1`, for which the cytotoxicity call was “inactive”. In the case of `C[C@@H]1CCCCO[C@@H](CN(C)Cc2ccncc2)[C@H](C)CN([C@@H](C)CO)C(=O)c2cc(NC(=O)C3CCCCC3)ccc2O1` it was “inactive”; in that of `C[C@@H]1CCCCO[C@@H](CN(C)S(=O)(=O)c2ccc(Cl)cc2)[C@H](C)CN([C@H](C)CO)C(=O)c2cc(NS(=O)(=O)c3ccccc3)ccc2O1`, “active”. In the case of `O=C(O[C@@H]1Cc2c(O)cc(O)cc2O[C@@H]1c1cc(O)c(O)c(O)c1-c1c([C@H]2Oc3cc(O)cc(O)c3C[C@H]2O)cc(O)c(O)c1O)c1cc(O)c(O)c(O)c1` it was “inactive”; in that of `C[C@H]1CN([C@@H](C)CO)C(=O)c2cc(NC(=O)NC3CCCCC3)ccc2O[C@@H]1CN(C)Cc1ccc(C(F)(F)F)cc1`, “inactive”.

Turning to `C[C@@H]1CN([C@@H](C)CO)C(=O)c2cc(NS(=O)(=O)c3ccccc3)ccc2O[C@@H]1CN(C)Cc1ccc(-c2ccccc2)cc1`, the cytotoxicity call was “active”. With `C[C@H](CO)N1C[C@H](C)[C@H](CN(C)C(=O)Nc2cccc3ccccc23)Oc2ccc(NC(=O)Nc3ccc(C(F)(F)F)cc3)cc2C1=O`, the cytotoxicity call was “inactive”.

Regarding `C[C@@H]1CN([C@H](C)CO)C(=O)c2cc(NC(=O)CCC(F)(F)F)ccc2O[C@@H](C)CCCCO[C@@H]1CN(C)Cc1ccc(C(F)(F)F)cc1`, the cytotoxicity call is “inactive”.

In the case of `COCOC[C@H](C)N1C[C@@H](C)[C@H](CN(C)S(=O)(=O)c2ccc(F)cc2)OCCCC[C@H](C)Oc2ccc(NC(=O)Nc3ccccc3)cc2C1=O`, the cytotoxicity call was “inactive”. In the case of `COc1cc(OC)cc(C(=O)OCCCN2CCN(CCCOC(=O)c3cc(OC)cc(OC)c3)CC2)c1` it was “inactive”; in that of `CC1(C)CC(=O)c2c(C(F)(F)F)nn(-c3ccc(C(N)=O)c(O[C@H]4CC[C@H](N)CC4)c3)c2C1`, “inactive”; in that of `C[C@@H]1CN([C@@H](C)CO)C(=O)c2cc(C#Cc3ccncc3)cnc2O[C@@H]1CN(C)S(=O)(=O)c1ccccc1F`, “inactive”.

Turning to `C[C@@H]1CN([C@H](C)CO)C(=O)c2cccc(NS(=O)(=O)c3ccccc3)c2O[C@@H]1CN(C)Cc1ccc(-c2ccccc2)cc1`, the cytotoxicity call was “active”. With `Cc1noc(C)c1NC(=O)Nc1ccc2c(c1)CC(=O)N([C@@H](C)CO)C[C@@H](C)[C@@H](CN(C)Cc1ccc(C(=O)Nc3ccccc3N)cc1)O2` the entry was “inactive”; with `COCCOC(=O)N1C(=O)[C@@]2(c3cc(C#CCC(C(=O)OC)C(=O)OC)ccc31)[C@H](c1ccc(OCCO)cc1)N1[C@H](c3ccccc3)[C@H](c3ccccc3)OC(=O)[C@H]1[C@@H]2C(=O)N1CCCCCCC1`, “inactive”; with `Cc1cc(C(=O)Nc2cccc3c2O[C@@H](CN(C)S(=O)(=O)c2ccc(Cl)cc2)[C@@H](C)CN([C@@H](C)CO)C3=O)n(C)n1`, “inactive”. With `O=C1CN(S(=O)(=O)Cc2ccccc2)C[C@H]2[C@@H](c3ccc(C#Cc4ccc(F)cc4)cc3)[C@H](CO)N12` the entry was “inactive”; with `C[C@@H]1CN([C@H](C)CO)C(=O)c2cccc(NC(=O)C3CCOCC3)c2O[C@@H]1CN(C)S(=O)(=O)c1ccc(Cl)cc1`, “inactive”. `O=C(CCCCC(=O)N/N=C/c1cc(I)cc(I)c1O)NO`: the cytotoxicity call is “inactive”. In the case of `C[C@H](CO)N1C[C@H](C)[C@H](CN(C)Cc2ccccc2)Oc2ccc(NC(=O)Nc3ccc(C(F)(F)F)cc3)cc2CC1=O` it was “active”; in that of `C[C@@H]1CCCCO[C@@H](CN(C)Cc2ccc(C(=O)O)cc2)[C@H](C)CN([C@@H](C)CO)C(=O)c2cc(NS(=O)(=O)c3ccc(F)cc3)ccc2O1`, “inactive”.

In the case of `C[C@@H]1CN([C@@H](C)CO)C(=O)c2cccc(NC(=O)CCCCCC(=O)Nc3ccccc3N)c2O[C@@H]1CN(C)C(=O)Nc1ccc(C(F)(F)F)cc1`, the cytotoxicity call is “inactive”.

On to `C[C@@H]1CCCCO[C@H](CN(C)C(=O)Nc2cccc3ccccc23)[C@@H](C)CN([C@@H](C)CO)C(=O)c2cc(NC(=O)CCCN(C)C)ccc2O1`, for which the cytotoxicity call was “inactive”. Turning to `C[C@@H]1CN([C@H](C)CO)C(=O)c2cccc(NC(=O)Nc3ccc(C(F)(F)F)cc3)c2O[C@H]1CN(C)CC1CCCCC1`, the cytotoxicity call was “active”. In the case of `C[C@H]1CCCCO[C@H](CN(C)S(=O)(=O)c2ccc(Cl)cc2)[C@@H](C)CN([C@@H](C)CO)C(=O)c2cc(NC(=O)CCC(F)(F)F)ccc2O1`, the cytotoxicity call is “active”. With `C[C@H](CO)N1C[C@H](C)[C@H](CN(C)Cc2ccc(Cl)c(Cl)c2)Oc2ccc(NC(=O)Nc3ccc4c(c3)OCO4)cc2C1=O` the entry was “inactive”. In the case of `CC(/C=C/C(=O)NO)=C\c1ccccc1OCc1cn(C[C@@H]2CCCN2S(=O)(=O)c2ccc(C)cc2)nn1` it was “active”.
